Only a selection was taken, and hits are over-represented in it overall.
TbREL1 inh = TbREL1 inhibition, primary screen | TbREL1 RNA ligation, FRET fluorescence | P86926 | inhibition, % at 9.66 µM | actives 0.49% (n = 89,000);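 active = inhibition above the mean inhibition across all screened compounds plus 3 SD, cut at about 11% in these data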
Target sequence (P86926 whole entry, looked up): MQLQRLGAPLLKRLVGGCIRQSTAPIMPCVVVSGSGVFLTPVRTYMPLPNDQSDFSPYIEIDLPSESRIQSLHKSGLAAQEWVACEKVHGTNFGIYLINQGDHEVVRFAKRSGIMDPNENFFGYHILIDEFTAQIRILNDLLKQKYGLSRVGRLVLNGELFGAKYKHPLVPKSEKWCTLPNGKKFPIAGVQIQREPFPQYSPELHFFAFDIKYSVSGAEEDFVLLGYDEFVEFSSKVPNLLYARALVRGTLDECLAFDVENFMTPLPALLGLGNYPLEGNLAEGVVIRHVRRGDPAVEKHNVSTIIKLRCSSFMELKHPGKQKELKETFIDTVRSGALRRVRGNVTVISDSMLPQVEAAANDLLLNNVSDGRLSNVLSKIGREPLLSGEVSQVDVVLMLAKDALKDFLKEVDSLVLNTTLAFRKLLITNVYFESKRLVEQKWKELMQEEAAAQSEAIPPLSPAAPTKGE
TbREL1 confirm = TbREL1 inhibition, confirmation; shares compounds with TbREL1 inh; TbREL1 RNA ligation, FRET fluorescence; inhibition, % at 9.66 µM; actives 37% (n = 390);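 active = mean inhibition across replicates above a set limit taken from the earlier primary screen, cut at about 11% in these data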
A number is an active result.

Results for CN(C)CCCN(C(=O)c1ccc(C(=O)c2ccccc2)cc1)c1nc2ccc(F)cc2s1 ?
TbREL1 inh: 14; TbREL1 confirm: inactive

Results for COC(=O)CNC(=O)[C@H](Cc1ccccc1)NC1(C(=O)NCCc2c[nH]c3ccccc23)CCCCC1 ?
TbREL1 inh: inactive

What do the screens show for `CC(=O)N1CCN(c2ccc(C(N)=O)cc2[N+](=O)[O-])CC1`?
TbREL1 inh: inactive

Results for COC(=O)C1=C(C)N(C)C(=NCc2ccccc2)NC1c1ccccc1C(F)(F)F (stereo unspecified) ?
TbREL1 inh: inactive

Results for CN1CCc2nc(SCC(=O)Nc3ccc(OC(F)(F)F)cc3)c(C#N)c(-c3cccs3)c2C1 ?
TbREL1 inh: 12.5; TbREL1 confirm: inactive

Results for COc1cc(O)c2c(=O)c3c(O[C@H]4O[C@@H](CO)[C@H](O)[C@@H](O)[C@@H]4O)ccc(O)c3oc2c1 ?
TbREL1 inh: inactive

How did CCc1ccccc1CNC(=O)C1CCC(CNS(=O)(=O)c2cccc3cccnc23)CC1 (stereo unspecified) do in these assays?
TbREL1 inh: inactive

What do the screens show for `Cc1ccc(C)c(NC(=O)CN(C)C(=O)Cc2ccccc2)c1`?
TbREL1 inh: inactive

What do the screens show for `COCCCNC(=O)c1ccc(Cn2c(=O)c3ccccc3n(Cc3ccc(Br)cc3)c2=O)cc1`?
TbREL1 inh: inactive

What do the screens show for `CC(=O)N(C)c1ccc(NC(=O)/C=C/c2ccccc2Cl)cc1`?
TbREL1 inh: inactive

How did O=C(NC1CCCCN(Cc2ccc(Cl)cc2)C1=O)c1ccc(Cl)cc1Cl (stereo unspecified) do in these assays?
TbREL1 inh: inactive

How did O=C(C1CCN(c2ncnc3c2sc2cccc(F)c23)CC1)N1CCCCC1 do in these assays?
TbREL1 inh: inactive

Results for CC(=O)Nc1ccc(-c2ccnc3c2CC(C(=O)Nc2cccnc2)O3)cc1 (stereo unspecified) ?
TbREL1 inh: inactive

What do the screens show for `C[C@@H](NCCCn1cnc2c(OCc3ccccc3)ncnc21)c1cccc2ccccc12`?
TbREL1 inh: 13; TbREL1 confirm: 13

Results for C/C(C=NNC(=O)CSc1nnc(-c2ccccc2)n1-c1ccc(C)cc1)=C\c1ccco1 ?
TbREL1 inh: inactive

What do the screens show for `Nc1ccc2c(c1)nnn2-c1ccccc1`?
TbREL1 inh: inactive

Results for CC(=O)CCc1ccc(OCCCCN2CCC(Cc3ccccc3)CC2)cc1 ?
TbREL1 inh: inactive

What do the screens show for `COC(=O)c1cccc(-c2ccc(/C=N/N3C(=O)C4C5C=CC(C6CC56)C4C3=O)o2)c1` (stereo unspecified)?
TbREL1 inh: inactive

How did Cc1cccc(C)c1N1C(=O)CC(N2CCN(S(=O)(=O)c3ccccc3F)CC2)C1=O (stereo unspecified) do in these assays?
TbREL1 inh: inactive

What do the screens show for `COC(=O)[C@@H](Cc1ccccc1)NC(=O)[C@H]1O[C@@H](n2cnc3c(=O)[nH]c(N)nc32)[C@H](O)[C@@H]1O`?
TbREL1 inh: inactive

Results for C=CCn1c(C(C)n2c(-c3cnccn3)nc3ccccc32)nc2ccccc21 (stereo unspecified) ?
TbREL1 inh: inactive

What do the screens show for `CCC(=O)NC(c1cccs1)c1cc([N+](=O)[O-])c2cccnc2c1OC` (stereo unspecified)?
TbREL1 inh: 33; TbREL1 confirm: inactive

What do the screens show for `Cc1ccc2nsnc2c1NC(=O)Cc1ccc(Cl)cc1`?
TbREL1 inh: inactive

What do the screens show for `O=C(NCc1ccc(C(=O)N2CCCC2)cc1)c1cccc(Br)c1`?
TbREL1 inh: inactive

How did COc1ccc(C(CCNCc2ccc(OC(C)C)cc2)c2ccccc2OC)cc1 (stereo unspecified) do in these assays?
TbREL1 inh: 15.0; TbREL1 confirm: 19.2

What do the screens show for `CCC(C)NC(=O)C1CCN(S(=O)(=O)c2cccnc2)CC1` (stereo unspecified)?
TbREL1 inh: inactive

Results for CC(O)c1nc2ccccc2n1C/C=C/c1ccccc1 (stereo unspecified) ?
TbREL1 inh: inactive

How did NS(=O)(=O)c1ccc(NC(=O)c2cccc(N3C(=O)c4ccccc4C3=O)c2)cc1 do in these assays?
TbREL1 inh: 12.2; TbREL1 confirm: 23.4

How did C=CCN1C(=O)[C@@H](CC(=O)NCCCOCCCC)[C@]2(C(=O)OC)CCCCC=C12 do in these assays?
TbREL1 inh: inactive

How did O=C(Cn1cnc2ccccc2c1=O)N1CCN(Cc2ccc(F)cc2)CC1 do in these assays?
TbREL1 inh: inactive

How did COc1ccc(C(=O)CSc2nnc(-c3cccnc3)n2-c2ccc(C)cc2)cc1 do in these assays?
TbREL1 inh: inactive

What do the screens show for `Cc1nc(C)n(CC(O)COc2ccc3ccccc3c2)n1` (stereo unspecified)?
TbREL1 inh: inactive

How did Cn1c(COc2ccccc2)nnc1SCC(=O)Nc1ccc(OCc2ccccc2)cc1 do in these assays?
TbREL1 inh: inactive

How did O=C(CSc1nnc(SCc2cccc3ccccc23)s1)Nc1ccc(S(=O)(=O)Nc2nccs2)cc1 do in these assays?
TbREL1 inh: inactive

Results for Cc1cccc2sc(N(CCCN(C)C)C(=O)c3ccc(C(=O)c4ccccc4)cc3)nc12 ?
TbREL1 inh: inactive
